Several values for one entry are separate records, joined by “and”; a condition that tells them apart may be missing. Identical values can stand only once. Hit rate of the full screen: of about 5,500 compounds, about 2,000 (36%) were called active. Roughly 18% stayed inconclusive and do not appear here. Rule as the data show it: active = normalized growth mostly below about 0.91 (no sharp cut-off); inconclusive = no clear call, values can overlap the other calls; inactive = mostly above about 0.92. The list shows a part of the results.
Assay: chemical genetic growth profiling, strain panel (AID 1159580);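 also: tested at 20 µM; growth read once vehicle control cultures reached saturation at 30 °C; 1 = growth at the plate median or of vehicle wells; lower values mean less growth of the strain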
Details: S. cerevisiae deletion strains, growth OD

Measured: normalized growth

CCC1(c2ccccc2)C(=O)NCNC1=O
inactive: locus YAL013W, strain DEP1, hits give low values 1.01 | locus YAL021C, strain ccr4, hits give low values 1 | locus YAL026C, strain drs2, hits give low values 0.991 | locus YAL030W, strain snc1, hits give low values 1.01 | locus YAL040C, strain CLN3, hits give low values 0.982 | locus YBL061C, strain skt5, hits give low values 1.01 | locus YBR009C, strain hhf1, hits give low values 0.997 | locus YBR021W, strain FUR4, hits give low values 1 | locus YBR023C, strain chs3, hits give low values 1.01 | locus YBR171W, strain sec66, hits give low values 0.991 | locus YBR229C, strain ROT2, hits give low values 1 | locus YBR231C, strain swc5, hits give low values 1 | locus YBR279W, strain paf1, hits give low values 1.02 | locus YCL011C, strain gbp2, hits give low values 0.978 | locus YCL016C, strain dcc1, hits give low values 1.01 | locus YCL029C, strain bik1, hits give low values 0.994 | locus YCL061C, strain MRC1 (second series), hits give low values 0.993 | locus YCL061C, strain MRC1, hits give low values 0.988 | locus YCL069W, strain vba3, hits give low values 0.99 | locus YCR088W, strain abp1, hits give low values 0.984 | locus YDL005C, strain med2, hits give low values 1.01 | locus YDL035C, strain GPR1, hits give low values 1.01 | locus YDL040C, strain nat1, hits give low values 1.01 | locus YDL074C, strain BRE1, hits give low values 1.01 | locus YDL101C, strain DUN1, hits give low values 1.01 | locus YDL134C, strain PPH21, hits give low values 0.998 | locus YDL185W, strain tfp1, hits give low values 0.991 | locus YDL192W, strain arf1, hits give low values 0.999 | locus YDR001C, strain nth1, hits give low values 0.987 | locus YDR069C, strain doa4, hits give low values 0.998 | locus YDR101C, strain arx1, hits give low values 1.01 | locus YDR137W, strain rgp1, hits give low values 1.02 | locus YDR150W, strain NUM1, hits give low values 0.992 | locus YDR159W, strain sac3, hits give low values 0.994 | locus YDR162C, strain NBP2, hits give low values 1.01 | locus YDR195W, strain ref2 0.992 | locus YDR297W, strain sur2, hits give low values 1.01 | locus YDR318W, strain mcm21, hits give low values 1 | locus YDR334W, strain swr1, hits give low values 1 | locus YDR335W, strain msn5, hits give low values 1.01 | locus YDR363W, strain ESC2, hits give low values 0.969 | locus YDR388W, hits give low values 0.998 | locus YDR392W, strain spt3, hits give low values 0.958 | locus YDR502C, strain sam2, hits give low values 1 | locus YEL003W, strain gim4, hits give low values 0.975 | locus YEL037C, strain rad23, hits give low values 0.98 | locus YEL061C, strain CIN8 (second series), hits give low values 0.982 | locus YEL061C, strain CIN8, hits give low values 1 | locus YER002W, strain NOP16, hits give low values 0.988 | locus YER015W, strain faa2, hits give low values 0.99 | locus YER016W, strain bim1, hits give low values 1 | locus YER110C, hits give low values 1 | locus YER111C, strain swi4, hits give low values 0.99 | locus YER155C, strain BEM2 (second series), hits give low values 0.951 | locus YER155C, strain BEM2, hits give low values 0.998 | locus YER167W, strain BCK2, hits give low values 1 | locus YFR010W, strain ubp6, hits give low values 1 | locus YGL078C, strain dbp3, hits give low values 0.992 | locus YGL086W, strain mad1, hits give low values 1 | locus YGL167C, strain pmr1, hits give low values 1.01 | locus YGL173C, strain kem1, hits give low values 1 | locus YGL227W, strain vid30, hits give low values 0.98 | locus YGL240W, strain doc1, hits give low values 0.997 | locus YGL248W, strain PDE1, hits give low values 1 | locus YGL253W, strain hxk2, hits give low values 1 | locus YGR078C, strain PAC10, hits give low values 1.01 | locus YGR135W, strain pre9, hits give low values 0.995 | locus YGR252W, strain gcn5, hits give low values 0.987 | locus YHR013C, strain ard1, hits give low values 1.01 | locus YHR027C, strain rpn1, hits give low values 1.01 | locus YHR030C, strain SLT2, hits give low values 1 and 1.02 | locus YHR079C, strain IRE1 (second series), hits give low values 0.995 | locus YHR079C, strain IRE1, hits give low values 0.993 | locus YHR094C, strain hxt1, hits give low values 0.995 | locus YHR129C, strain ARP1, hits give low values 1.01 | locus YHR142W, strain chs7, hits give low values 1 | locus YHR200W, strain rpn10, hits give low values 0.995 | locus YIL066C, strain RNR3, hits give low values 1.01 | locus YIL073C, strain SPO22, hits give low values 1 | locus YIL125W, strain kgd1, hits give low values 1 | locus YIR030C, strain dcg1, hits give low values 0.997 | locus YJL092W, strain hpr5, hits give low values 0.975 | locus YJL095W, strain BCK1 (second series), hits give low values 1.01 | locus YJL095W, strain BCK1, hits give low values 1.01 and 1.02 | locus YJL115W, strain asf1, hits give low values 0.988 | locus YJL129C, strain trk1, hits give low values 0.967 | locus YJL134W, strain LCB3, hits give low values 1.01 | locus YJL154C, strain vps35, hits give low values 0.976 | locus YJL164C, strain tpk1, hits give low values 1 | locus YJL166W, strain qcr8, hits give low values 1.04 | locus YJL168C, strain set2, hits give low values 0.996 | locus YJL187C, strain SWE1 (second series), hits give low values 1.01 | locus YJL187C, strain SWE1, hits give low values 1.02 | locus YJR043C, strain POL32, hits give low values 1 | locus YJR066W, strain TOR1, hits give low values 0.967
